# Laboratory results as given in the supplement of paper PMC8728848.
# The sample as a whole holds a higher share of the strongest signals than the screen did.
# B1: GS13971A-bth-447-22-447 (Bacteroides thetaiotaomicron) (protein)
# chain: EDVDNERSKGMFSASQSGFSTIEVYDLGPLNKIDLSIAKAGLEDTGGTVTFSVEQSLLDSLNNADGTSYQLLPPECYTIENATYSVSPGGDRRVTGGSLVYDPHKIYNLCGFDELKYVLPLRVSSTGTPMNSDRTATLYGFIVKEAIVRLASTGGDFVVEGGTTTSPMNLDTEISFENEWDLTTSFATKGADYVDNYNSANSTYYIPLPSDFYTLPDVTIAKGKTTGGSAISLLGETLPPGNYLLPVSLGGLSGQGDASINIDKETVANYFVIKQGGPINRDHWTVTANTEEKTGEVSAAYPHNGQTISLIDGEINTFWHSKWQGGEVAPPYEIILDMGKENSVSQLGLIARQNALTSMNLEIYAGDDGETWNLIGKYFFDGSIKTEQMVPVKACDARWIRIYIPTLGSGSSVGHLAEIYVYGTDK
# Columns and labels:
# Test in all cases: glycan array binding signal (z-score within array); higher = stronger binding
# Conditions in all cases: glycan notation: IUPAC condensed, linker removed
# [1] = target: Gal(b1-4)GlcNAc(b1-3)[GlcNAc(b1-6)]Gal(b1-4)GlcNAc
# Summary of the method: (§1)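 The binding signal is a Z-score computed within each array and averaged over linkers. Arrays of the same protein sequence at different concentrations or buffers were also averaged together. Data originate from 3228 arrays in the Consortium for Functional Glycomics database, kept only where the protein sequence was available.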
# [2] = target: Gal(b1-4)GlcNAc(b1-6)[Gal(b1-4)GlcNAc(b1-3)]GalNAc
# Summary of the method: as §1
# [3] = target: Gal3S(b1-4)[Fuc(a1-3)]GlcNAc6S
# Summary of the method: as §1
# [4] = target: Gal6P(b1-4)GlcNAc
# Summary of the method: as §1
# [5] = target: GalNAc(b1-3)Gal(a1-6)Gal(b1-4)Glc
# Summary of the method: as §1
# [6] = target: GalNAc(b1-4)GlcNAc
# Summary of the method: as §1
# [7] = target: GalNAc(b1-4)GlcNAc(b1-2)Man(a1-3)[GalNAc(b1-4)GlcNAc(b1-2)Man(a1-6)]Man(b1-4)GlcNAc(b1-4)GlcNAc
# Summary of the method: as §1
# [8] = target: GalNAc4S6S(b1-4)GlcNAc
# Summary of the method: as §1
# [9] = target: Glc(a1-6)Glc(a1-6)Glc(a1-6)Glc
# Summary of the method: as §1
# [10] = target: GlcA(b1-3)GlcNAc
# Summary of the method: as §1
# [11] = target: GlcNAc(b1-3)Gal(b1-4)GlcNAc(b1-2)Man(a1-3)[GlcNAc(b1-3)Gal(b1-4)GlcNAc(b1-2)Man(a1-6)]Man(b1-4)GlcNAc(b1-4)GlcNAc
# Summary of the method: as §1
# [12] = target: GlcNAc(b1-3)Gal(b1-4)GlcNAc(b1-3)Gal(b1-4)GlcNAc(b1-3)Gal(b1-4)GlcNAc(b1-2)[GlcNAc(b1-3)Gal(b1-4)GlcNAc(b1-3)Gal(b1-4)GlcNAc(b1-3)Gal(b1-4)GlcNAc(b1-6)]Man(a1-6)[GlcNAc(b1-3)Gal(b1-4)GlcNAc(b1-3)Gal(b1-4)GlcNAc(b1-3)Gal(b1-4)GlcNAc(b1-2)Man(a1-3)]Man(b1-4)GlcNAc(b1-4)[Fuc(a1-6)]GlcNAc
# Summary of the method: as §1
# [13] = target: GlcNAc(b1-6)Gal(b1-4)GlcNAc
# Summary of the method: as §1
# [14] = target: Man(a1-3)[Man(a1-6)]Man(b1-4)GlcNAc(b1-4)GlcNAc
# Summary of the method: as §1
# [15] = target: Man(a1-3)[Man(a1-6)]Man(b1-4)GlcNAc(b1-4)[Fuc(a1-6)]GlcNAc
# Summary of the method: as §1
# [16] = target: MurNAc(b1-4)GlcNAc
# Summary of the method: as §1
# [17] = target: Neu5Ac(a2-3)Gal(b1-3)GalNAc
# Summary of the method: as §1
# [18] = target: Neu5Ac(a2-3)Gal(b1-3)GlcNAc(b1-2)Man(a1-3)[Neu5Ac(a2-3)Gal(b1-3)GlcNAc(b1-2)Man(a1-6)]Man(b1-4)GlcNAc(b1-4)GlcNAc
# Summary of the method: as §1
# [19] = target: Neu5Ac(a2-3)Gal(b1-4)GlcNAc(b1-2)[Neu5Ac(a2-3)Gal(b1-4)GlcNAc(b1-6)]Man(a1-6)[Neu5Ac(a2-3)Gal(b1-4)GlcNAc(b1-2)Man(a1-3)]Man(b1-4)GlcNAc(b1-4)GlcNAc
# Summary of the method: as §1
# [20] = target: Neu5Ac(a2-3)Gal(b1-4)GlcNAc(b1-3)Gal(b1-4)GlcNAc
# Summary of the method: as §1
# [21] = target: Neu5Ac(a2-3)Gal(b1-4)GlcNAc(b1-3)Gal(b1-4)GlcNAc(b1-3)Gal(b1-4)GlcNAc(b1-2)Man(a1-3)[Neu5Ac(a2-3)Gal(b1-4)GlcNAc(b1-3)Gal(b1-4)GlcNAc(b1-3)Gal(b1-4)GlcNAc(b1-2)Man(a1-6)]GalNAc
# Summary of the method: as §1
# [22] = target: Neu5Ac(a2-6)Gal(b1-4)GlcNAc(b1-2)Man(a1-3)[GlcNAc(b1-4)][Neu5Ac(a2-6)Gal(b1-4)GlcNAc(b1-2)Man(a1-6)]Man(b1-4)GlcNAc(b1-4)GlcNAc
# Summary of the method: as §1
# [23] = target: Neu5Ac(a2-6)Gal(b1-4)GlcNAc(b1-2)[Neu5Ac(a2-6)Gal(b1-4)GlcNAc(b1-4)]Man(a1-3)[GlcNAc(b1-4)][Neu5Ac(a2-6)Gal(b1-4)GlcNAc(b1-4)Man(a1-6)]Man(b1-4)GlcNAc(b1-4)GlcNAc
# Summary of the method: as §1
# [24] = target: Neu5Ac(a2-6)Gal(b1-4)GlcNAc6S
# Summary of the method: as §1
# [25] = target: Neu5Ac(a2-8)Neu5Ac(a2-8)Neu5Ac(a2-3)Gal(b1-4)Glc
# Summary of the method: as §1
binder,measurement,setting,value
B1,glycan array binding signal (z-score),[1],0.129
same,glycan array binding signal (z-score),[2],-0.463
same,glycan array binding signal (z-score),[3],0.338
same,glycan array binding signal (z-score),[4],-0.674
same,glycan array binding signal (z-score),[5],-0.007
same,glycan array binding signal (z-score),[6],2.92
same,glycan array binding signal (z-score),[7],5.75
same,glycan array binding signal (z-score),[8],-0.217
same,glycan array binding signal (z-score),[9],0.028
same,glycan array binding signal (z-score),[10],-0.782
same,glycan array binding signal (z-score),[11],-0.725
same,glycan array binding signal (z-score),[12],2.94
same,glycan array binding signal (z-score),[13],2.1
same,glycan array binding signal (z-score),[14],0.252
same,glycan array binding signal (z-score),[15],-0.859
same,glycan array binding signal (z-score),[16],-0.36
same,glycan array binding signal (z-score),[17],0.032
same,glycan array binding signal (z-score),[18],-0.673
same,glycan array binding signal (z-score),[19],1.47
same,glycan array binding signal (z-score),[20],1.45
same,glycan array binding signal (z-score),[21],2.81
same,glycan array binding signal (z-score),[22],0.18
same,glycan array binding signal (z-score),[23],-1.25
same,glycan array binding signal (z-score),[24],-1.24
same,glycan array binding signal (z-score),[25],1.11
